Measurements from the supplement of paper PMC3334620.
The full ranking holds about 33,000 sequences; the median of “E-score (-0.5 to 0.5)” is about -0.01, and the highest 2% start at about 0.26. Many of the other results were omitted from the sample, so the highest values are more common in it than they were.

Each sequence was assayed against Ste12 (UniProt P13574) (assay: PBM E-score (8-mer binding enrichment) (E-score (-0.5 to 0.5)); higher = stronger / more preferred TF binding). Details: protein concentration: 200 nM; construct: GST-DNA-binding domain.
Description: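 Universal 'all 10-mer' protein binding microarrays (Agilent AMADID 015681) probed with GST-tagged S. cerevisiae TFs (full-length or DBD) made by in vitro transcription/translation (PURExpress), about 100-200 nM. Bound TF was detected with fluorescent anti-GST. Each ungapped 8-mer (which stands for itself and its reverse complement) is scored by the PBM enrichment score (E-score), a modified Wilcoxon-Mann-Whitney statistic from -0.5 to +0.5, computed with the Universal PBM Analysis Suite. Scale: above 0.35 generally sequence-specific binding.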

Chain of UniProt P13574 (P13574 whole entry, the tested form may be a part): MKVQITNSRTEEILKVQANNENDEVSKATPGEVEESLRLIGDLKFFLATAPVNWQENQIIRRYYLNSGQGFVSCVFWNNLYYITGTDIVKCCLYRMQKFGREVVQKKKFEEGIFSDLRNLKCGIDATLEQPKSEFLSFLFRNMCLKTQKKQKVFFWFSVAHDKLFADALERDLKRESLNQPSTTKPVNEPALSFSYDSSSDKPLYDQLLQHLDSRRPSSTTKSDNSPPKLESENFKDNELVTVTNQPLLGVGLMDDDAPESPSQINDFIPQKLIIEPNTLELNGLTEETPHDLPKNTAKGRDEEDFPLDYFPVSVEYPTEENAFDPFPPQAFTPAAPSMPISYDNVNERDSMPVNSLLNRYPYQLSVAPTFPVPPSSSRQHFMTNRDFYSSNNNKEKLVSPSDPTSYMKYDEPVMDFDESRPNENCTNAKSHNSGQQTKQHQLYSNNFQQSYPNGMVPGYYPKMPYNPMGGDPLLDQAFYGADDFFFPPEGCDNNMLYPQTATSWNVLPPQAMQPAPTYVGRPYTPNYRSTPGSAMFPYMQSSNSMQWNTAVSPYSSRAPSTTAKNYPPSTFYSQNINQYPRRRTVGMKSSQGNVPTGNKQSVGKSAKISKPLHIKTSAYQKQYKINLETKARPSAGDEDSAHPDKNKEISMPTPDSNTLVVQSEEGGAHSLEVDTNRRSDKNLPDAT

| Sequence | PBM E-score |
| --- | --- |
| AGGCGAAG | -0.178 |
| TGCATACA | -0.139 |
| GCCTCTAC | -0.239 |
| GCTTGACA | 0.0364 |
| TGTTTAAA | 0.26 |
| ACGGGTAC | -0.139 |
| AGTCTGCA | -0.122 |
| CAATCCGC | 0.0698 |
| GCCCCTCA | 0.0515 |
| CGTTTCTC | 0.0338 |
| TATAAAAA | 0.27 |
| AAAACGAA | 0.237 |
| CCAGAGTA | 0.03 |
| AGTAAAAT | 0.122 |
| ACATATTA | 0.193 |
| GGTTTCGA | 0.193 |
| TACAACTA | 0.268 |
| CCCGCGAG | 0.119 |
| AATAATAA | 0.308 |
| GGAGGGAA | -0.0917 |
| GTCGCTTA | -0.193 |
| ATTTGTTC | 0.266 |
| GTTAAAGA | 0.0582 |
| AAATTTAA | 0.289 |
| CTGGTTTC | 0.244 |

| Sequence | PBM E-score |
| --- | --- |
| CGTTTTAA | 0.319 |
| GATTTCAC | 0.111 |
| AAATGAAA | 0.426 |
| TAAGGCAA | 0.0326 |
| CTTTGCAC | -0.0246 |
| ACGGCAAT | 0.0277 |
| AAAATTGA | 0.226 |
| TTCCGAAA | 0.264 |
| CTTAAAAC | 0.352 |
| GGTGGGTA | 0.0601 |
| CTCCCATA | -0.0685 |
| AAATAATC | 0.171 |
| TCCCGCCA | 0.101 |
| AAGGTTCG | -0.185 |
| ACTATGCG | 0.0582 |
| AAGGGAGG | -0.0233 |
| ACCGCCCC | 0.348 |
| AGCAGTTG | -0.126 |
| AGCGCTAG | -0.0146 |
| TATGATAA | 0.131 |
| CAATATAG | 0.117 |
| GTTTCGGA | 0.334 |
| CTCTAGAG | -0.162 |
| AGGGTCTC | -0.153 |
| ATCAAAAG | 0.0655 |

| Sequence | PBM E-score |
| --- | --- |
| GGCAGCCC | -0.142 |
| CCCTTGCG | -0.0882 |
| AATTAAAA | 0.308 |
| GCCGCTTA | 0.0462 |
| CACCTATC | 0.0217 |
| AAAAAACG | 0.269 |
| TCAAAACA | 0.209 |
| GTGTTGCA | 0.159 |
| ACTTTGAC | -0.101 |
| CGTAGCAA | 0.00941 |
| GACAAACA | 0.0473 |
| CCGAAACG | 0.152 |
| AGAAACAT | 0.32 |
| CATTTTTA | 0.0631 |
| ATGTTACG | -0.0262 |
| AAAGAATC | 0.136 |
| TAATTTAA | 0.3 |
| GGAAAAGA | 0.05 |
| AAAAGTTC | 0.0553 |
| AAGAAACG | 0.148 |
| CTGATACC | 0.0308 |
| ATTAAGGG | 0.0581 |
| CTTGACCC | -0.129 |
| CCGTTTCG | 0.164 |
| CATTTCAA | 0.214 |

| Sequence | PBM E-score |
| --- | --- |
| AACGATCG | 0.0136 |
| TCAAAAAA | 0.32 |
| ATGGGAAG | -0.0232 |
| AGTTTTAT | 0.275 |
| CCCGTCTA | -0.125 |
| GAACCCGA | -0.0553 |
| TATAATAA | 0.141 |
| ATCGAAAC | 0.324 |
| CTTTCGGA | 0.0344 |
| AGCAAACG | -0.0967 |
| CGGTTTCA | 0.452 |
| ACCACTTG | 0.0214 |
| GCGCTTCC | -0.0472 |
| AGATGAAA | 0.39 |
| AAATAAAT | 0.169 |
| AGGTAGAG | -0.0159 |
| GAAAGAAC | -0.00643 |
| TACTGGAA | 0.182 |
| AAGTTGAA | 0.134 |
| CATCAGAA | 0.0441 |
| CGTAAACA | 0.186 |
| AATAAACC | 0.269 |
| TCCACAAA | 0.14 |
| CACCTAAC | 0.0515 |
| CACGTTAC | 0.0456 |

| Sequence | PBM E-score |
| --- | --- |
| CGTATGAA | 0.213 |
| ATTTAAAC | 0.207 |
| GGCGCTCA | -0.066 |
| ACGTAAAA | 0.161 |
| GTCTCAAA | 0.218 |
| ATGTGAAA | 0.202 |
| ACATGGAC | -0.00801 |
| ATGCGCAC | 0.0144 |
| GATGAAAC | 0.494 |
| ATCTCTTA | 0.197 |
| AAAAACGG | 0.174 |
| CTTACAAC | 0.0334 |
| TCCTAAGA | -0.00559 |
| AACGAAAT | 0.169 |
| AGATAAAA | 0.245 |
| AGTTTCAG | 0.464 |
| CGCAAGGC | 0.049 |
| TATCGAAA | 0.258 |
| GAGCTTGA | -0.176 |
| TCACAGGA | 0.122 |
| GCATCCGA | -0.0885 |
| CAAAAGAA | 0.156 |
| GGTTTTCA | 0.311 |
| AGACTGGA | -0.0847 |
| GATAGATC | -0.194 |

| Sequence | PBM E-score |
| --- | --- |
| ACTAATAC | 0.131 |
| CCAACCGA | 0.0461 |
| GGCAAGCC | -0.0158 |
| TATGGGAA | 0.0435 |
| GACTTAGA | -0.272 |
| CAAAAAAA | 0.352 |
| AATCGAGG | 0.108 |
| GGTTTGAC | -0.0297 |
| AGGAGTAA | -0.0677 |
| CCCTCCAC | -0.0433 |
| TGAAACCA | 0.438 |
| TTGTGAAA | 0.342 |
| CTGTTTAC | 0.0415 |
| CAGACCCG | 0.0234 |
| ACTAGAAT | 0.277 |
| GTATGAGA | -0.0324 |
| CAGTGTGC | -0.187 |
| GACATTTA | -0.0124 |
| CTCTAAAA | 0.0605 |
| CCGCAGGA | -0.0635 |
| CAAGTTCG | -0.0514 |
| CCCGCCAC | 0.213 |
| AATTAAAC | 0.241 |
| TACCAGCA | -0.0129 |
| AGGTTTTG | 0.0633 |

| Sequence | PBM E-score |
| --- | --- |
| GGCGCAAA | 0.218 |
| ACAGTGCA | -0.00511 |
| AGCATAAC | -0.00864 |
| AGCGACAC | 0.0304 |
| CCTGCAGG | -0.16 |
| AAATATTA | 0.352 |
| GATTCTGA | 0.0395 |
| CCCCACCA | 0.102 |
| TTAAACAA | 0.123 |
| ACCTCCCC | 0.161 |
| TAATGAAA | 0.155 |
| CTCGTGAC | 0.0961 |
| CAGAAAAG | 0.186 |
| ACATACAT | 0.263 |
| ATCTCTCG | -0.0464 |
| CGTTTCCA | 0.301 |
| CGTTTGAC | -0.0236 |
| TATAACAA | 0.215 |
| AAACAAGT | 0.149 |
| CTGAACGA | -0.167 |
| CTCTGAAA | 0.294 |
| ATCCAATG | -0.165 |
